Results on 28 compounds are retold here after PubChem BioAssay (NCATS).

For experiment [1], the target named is Glutaminase kidney isoform, mitochondrial (Homo sapiens) (UniProt O94925). Nature of the experiment: qHTS for Inhibitors of Glutaminase (GLS): LOPAC Validation (AID 624146). Also: nearly all actives have a fitted effect of over 60% in size. Also: potency is read from the fitted curve at half-maximal effect. The procedure, abridged: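 Two-point fluorescence kinetic (t0, 30 min RT) for hKGA; glutamate detected via glutamate oxidase–HRP–Amplex Red. Substrate: 1 mM L-glutamine solution; buffer 45 mM KH2PO4, pH 8.2.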

A short description of experiment [2]: qHTS of Trypanosoma Brucei Inhibitors: LOPAC Validation (AID 624147). Also: 0% is about no effect. The procedure, abridged:
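Assay buffer: 50 mM TEA pH 7.2, 100 mM KCl, 10 mM MgCl2, 0.05% BSA, 0.01% Tween-20. Pyruvate kinase from T. brucei plus substrate met compound, then ADP (130 uM final). Luminescence was read post 45 min RT.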
In general terms: In qHTS, concentration-response curves come from the screen itself.

The nature of experiment [3]: HTS Assay for Allosteric Antagonists of the Human D2 Dopamine Receptor: Hit Validation in HTRF (AID 624455).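 Also: stable D1 dopamine receptor cell line scored for blocking the D1 response; % is scaled to controls: 0 for no effect and ±100 for the full control effect.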 The procedure, abridged:
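Signal from an HTRF read-out in D1-expressing stable cells gave hit activity as inhibition of the D1 response.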

A short description of experiment [4]: qHTS of Nrf2 Activators: LOPAC Validation (AID 624149). Also: 0% is about no effect. The procedure, abridged:
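ARE reporter activation measured in AREc32 firefly luciferase cells after 24 hr compound exposure; Steady-Glo luminescence.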

Experiment [5] is described as follows: Cytotoxicity counterscreen for NFkB agonists and antagonists (AID 624476). Also: % is scaled to controls: 0 for no effect and ±100 for the full control effect.
Experiment [6] in a line: qHTS Assay for Identification of Small Molecule Agonists for NFkB Signaling Pathway. (AID 624478).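 Also: compounds tested together with TNF alpha at its EC50 of 10 pM; 0% is about no effect.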 As for the experimental part: The TNF alpha/NFkB signaling pathway was assayed in NFkB-bla cells (Invitrogen), a ME-180 cervical carcinoma line containing a stably integrated beta-lactamase reporter gene controlled by a NFkB response element. This reporter is induced by TNF alpha at 10 pM EC50 and inhibited by the proteosome inhibitor MG-132 at approximately 100 nM IC50. The assay was screened at the EC50 of TNF alpha activation to identify activators of TNF alpha/NFkB signaling
Cells were trypsinized, washed in assay medium (AM, OPTI MEM with 0.5% fetal bovine serum, 0.1 mM nonessential amino acids, 1 mM sodium pyruvate, 10mM HEPES pH 7.3, 100U/ml penicillin, and 100 ug/ml streptomycin) and plated at 1000 cells/5 uL/well into black clear-bottom 1536 well plates. After an overnight incubation at 37 C and 5% CO2, 23 nL of compound were delivered by a pin tool, 1 uL of TNF alpha (10 pM final concentration in AM) was added and plates were incubated at 37 C for 5 hrs. One uL of LiveBLAzerTM detector mix (Invitrogen) was added, the plates incubated at room temperature for 2 hrs, and fluorescence intensity at 460 and 530 nm emission was measured at 405 nm excitation by an Envision (Perkin Elmer).

Experiment [7] in a line: qHTS Assay for Identification of Small Molecule Antagonists for NFkB Signaling Pathway. (AID 624479; calls by dose curve;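 also: pathway stimulated with TNF alpha; % is scaled to controls: 0 for no effect and ±100 for the full control effect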).
A short description of experiment [8]: Cell Proliferation Assay against the TMD8 Cell Line (AID 651645).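 Also: cells exposed to compound for 48 h before reading.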 Particulars: TMD8 DLBCL cell line proliferation/viability; at 46.1 µM (top of the series). Put shortly:
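Cell viability of the ABC DLBCL line TMD8 is measured by CellTiter-Glo luminescence following a 48-hour incubation with compound. Percent activity uses DMSO as 100% and 9.2 uM bortezomib (final) as 0%.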

The target of experiment [9] is Glucagon-like peptide 1 receptor (Homo sapiens) (UniProt P43220). The experiment can be described thus: qHTS of GLP-1 Receptor Agonists: LOPAC Validation (AID 624148).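 Also: 0% is about no effect; higher luminescence signal means agonism.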 Put shortly: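 HEK293 cells stably co-expressing a cAMP-responsive luciferase reporter and a hypersensitive GLP-1R were plated 12 h at 37 °C and exposed to compounds for 4-6 hr at 37 °C, 5% CO2. Luminescence was read 12 min after adding detection reagent.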

Records with an inconclusive call do not appear. Activity calls are given as the source filed them. Unless noted, calls follow the shape of the dose curve; as a rule, active = well fitted curve in the direction sought with a large enough effect; inconclusive = small, poorly fitted or top-dose-only effect, or another doubt; inactive = no such curve, though single readings can be large; an effect the other way counts as inactive or inconclusive.

Sequence of Glutaminase kidney isoform, mitochondrial (Homo sapiens) (O94925 whole entry, looked up, canonical isoform): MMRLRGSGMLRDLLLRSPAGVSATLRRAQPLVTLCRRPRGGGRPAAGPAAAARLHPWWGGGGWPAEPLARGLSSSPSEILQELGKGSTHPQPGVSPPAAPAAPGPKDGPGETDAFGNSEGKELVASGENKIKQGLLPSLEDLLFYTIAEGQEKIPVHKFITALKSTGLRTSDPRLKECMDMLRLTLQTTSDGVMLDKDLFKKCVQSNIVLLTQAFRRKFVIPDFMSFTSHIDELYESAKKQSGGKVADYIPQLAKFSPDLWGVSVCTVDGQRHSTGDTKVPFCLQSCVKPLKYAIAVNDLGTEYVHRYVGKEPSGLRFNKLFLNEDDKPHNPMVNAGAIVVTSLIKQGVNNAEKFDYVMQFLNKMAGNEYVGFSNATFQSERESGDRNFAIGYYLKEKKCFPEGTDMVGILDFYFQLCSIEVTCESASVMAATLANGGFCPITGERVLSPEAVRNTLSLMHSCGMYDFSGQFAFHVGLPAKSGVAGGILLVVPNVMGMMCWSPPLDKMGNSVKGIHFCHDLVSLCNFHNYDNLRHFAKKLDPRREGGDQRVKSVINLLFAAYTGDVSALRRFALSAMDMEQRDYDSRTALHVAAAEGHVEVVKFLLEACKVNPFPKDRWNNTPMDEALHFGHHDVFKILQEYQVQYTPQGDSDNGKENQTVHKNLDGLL
Sequence of Glucagon-like peptide 1 receptor (Homo sapiens) (P43220 whole entry, looked up): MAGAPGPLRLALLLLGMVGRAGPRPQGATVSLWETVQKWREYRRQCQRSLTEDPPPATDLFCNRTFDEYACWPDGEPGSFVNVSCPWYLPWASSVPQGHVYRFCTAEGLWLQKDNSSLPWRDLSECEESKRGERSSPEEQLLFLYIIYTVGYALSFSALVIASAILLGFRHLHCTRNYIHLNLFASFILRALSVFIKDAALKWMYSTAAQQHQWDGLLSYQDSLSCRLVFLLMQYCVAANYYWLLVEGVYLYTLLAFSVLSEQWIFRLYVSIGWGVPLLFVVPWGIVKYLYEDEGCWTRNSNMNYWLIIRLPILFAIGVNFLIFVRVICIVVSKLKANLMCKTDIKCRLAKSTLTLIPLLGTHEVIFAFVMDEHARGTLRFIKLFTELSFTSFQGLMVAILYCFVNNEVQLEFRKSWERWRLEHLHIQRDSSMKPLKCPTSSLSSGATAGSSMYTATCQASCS

As to `CCOC(=O)C1=C(C)NC(C)=C(C(=O)OCC)C1c1c(F)c(F)c(F)c(F)c1F`, the Potency result in experiment [1], in experiment [2] and in experiment [3] was “inactive” each time.

For `C[N+]1(C)C2CC(OC(=O)[C@H](CO)c3ccccc3)CC1C1OC12` (stereo partly drawn), the Potency entry in [1], in experiment [2] and in [3] was “inactive” throughout. Moreover, the compound was classed as inactive in experiment [4].

As to `CC(C)(C=O)Cc1cc(C(C)(C)C)c(O)c(C(C)(C)C)c1`, the Potency in [1] is 2510 nM (active). In addition, the Potency result in [2] and in experiment [3] was “inactive” throughout. Moreover, the result in experiment [4] was inactive.

As to `CC(C)Cc1ccc([C@H](C)C(=O)O)cc1`, the Potency result in experiment [1], in experiment [2] and in experiment [3] was “inactive” in each case.

Turning to `COc1cc2nc(N3CCN(C(=O)OCc4ccccc4)C(C(=O)NC(C)(C)C)C3)nc(N)c2cc1OC` (stereo not drawn), the Potency entry in experiment [1], in experiment [2] and in experiment [3] was “inactive” in each case. The compound was classed as inactive in [4].

With `CNC(=O)[C@H]1O[C@@H](n2cnc3c(NCc4cccc(I)c4)ncnc32)[C@H](O)[C@@H]1O`, the Potency entry in experiment [1], in [2] and in experiment [3] was “inactive” in each case. In addition, in experiment [4], the call was inactive.

For `NC[C@H]1O[C@@H](n2cnc3c(N)ncnc32)[C@H](O)[C@@H]1O`, the Potency entry in [1], in [2] and in experiment [3] was “inactive” each time. Moreover, the result in experiment [4] was inactive.

With `Nc1nc(Cl)nc2c1ncn2[C@@H]1O[C@H](CO)[C@@H](O)[C@H]1O`, the Potency result in [1], in [2] and in experiment [3] was “inactive” each time. In addition, in [4], the compound was classed as inactive.

With `N#C/C(=C\c1ccc(O)c(O)c1)C(=O)NCc1ccccc1`, the Potency in experiment [1] is 562 nM (active). For the same compound, the Potency entry in experiment [2] and in [3] was “inactive” throughout. Besides, the result in experiment [4] was inactive.

On to `C=C[C@H]1CN2CC[C@@H]1C[C@@H]2[C@@H](O)c1ccnc2ccc(OC)cc12`, for which the Potency result in experiment [1], in [2] and in [3] was “inactive” throughout.

As for `O=S(=O)(c1cccc2c(I)cccc12)N1CCCNCC1`, the Potency entry in experiment [1], in [2] and in experiment [3] was “inactive” in each case. The result in [4] was inactive.

As for `O=C1O/C(=C/Br)CCC1c1cccc2ccccc12` (stereo not drawn), the Potency result in experiment [1], in experiment [2] and in [3] was “inactive” in each case.

Regarding `Nc1ncnc2c1ncn2[C@@H]1O[C@H](COP(=O)(O)OP(=O)(O)OP(=O)(O)OP(=O)(O)OC[C@@H]2O[C@H](n3cnc4c(N)ncnc43)[C@@H](O)[C@H]2O)[C@@H](O)[C@H]1O`, the Potency result in experiment [1] and in [2] was “inactive” throughout. Further, in experiment [4], the result was inactive.

For the compound `Nc1nc(SCc2ccc([N+](=O)[O-])cc2)c2ncn([C@@H]3O[C@H](CO)[C@@H](O)[C@H]3O)c2n1`, the Potency entry in [1], in experiment [2] and in experiment [3] was “inactive” in each case.

Take `C=CC(C)=C[C@@]1(C)SC(=O)C(C)=C1O`: the Potency result in [1], in experiment [2] and in experiment [3] was “inactive” in each case. In addition, the compound was classed as inactive in experiment [4].

For the compound `Nc1nc(Nc2ccccc2)nc2c1ncn2[C@@H]1O[C@H](CO)[C@@H](O)[C@H]1O`, the Potency entry in experiment [1], in experiment [2] and in experiment [3] was “inactive” each time. In experiment [4], the outcome was inactive.

On to `CCCCCCCCCCCCCCCC(=O)NCC(COP(=O)([O-])OCC[N+](C)(C)C)OCC` (stereo not drawn), for which the Potency entry in experiment [1], in experiment [2] and in experiment [3] was “inactive” in each case. Further, the result in [4] was inactive.

As to `O=[N+]([O-])c1ccc2c(c1)S(=O)(=O)C=C2`, the Potency entry in experiment [1], in experiment [2] and in experiment [3] was “inactive” throughout.

Turning to `CN1CC(=O)N/C1=N/C(=O)Nc1cccc(Cl)c1`, the Potency entry in experiment [1], in experiment [2], in [3] and in [5] was “inactive” in each case. Besides, the call in experiment [4], in [6] and in experiment [7] was inactive. In experiment [8], the viability (% of control) amounted to 105%.

In the case of `COc1cccc(C(=O)NCCN2CCN(c3ccc(Cl)cc3)CC2)c1`, the Potency result in experiment [1], in experiment [2] and in [3] was “inactive” throughout. Besides, the outcome in experiment [4] was inactive.

In the case of `NC(CCCP(=O)(O)O)C(=O)O` (stereo not drawn), the Potency entry in [1], in experiment [2] and in experiment [3] was “inactive” each time. Further, in experiment [4], the outcome was inactive.

For the compound `COc1cc2c(CCNC(C)=O)c[nH]c2cc1Cl`, the Potency entry in experiment [2] and in [3] was “inactive” in each case. The result in [4] was inactive.

With `S=C(S)OC1CC2CC1C1CCCC21` (stereo not drawn), the Potency entry in experiment [2] and in experiment [3] was “inactive” throughout. In addition, the call in [9] was inactive.

As to `NC(=S)NCCC[C@H](N)C(=O)O`, the Potency entry in experiment [2] and in experiment [3] was “inactive” in each case. For the same compound, the compound was called inactive in [9] and in experiment [4].

Take `CC12C(=O)OC(=O)C1(C)C1CCC2O1` (stereo not drawn): the Potency entry in experiment [2] and in experiment [3] was “inactive” throughout. Besides, the outcome in experiment [9] was inactive.

Regarding `CC(C)NC[C@@H](O)c1ccc(O)c(O)c1`, the Potency result in [2] and in experiment [3] was “inactive” each time. For the same compound, in experiment [4], the compound was classed as inactive.

Consider `O=C1/C(=C/c2ccsc2)CC/C1=C\c1cccs1`, for which the Potency result in experiment [2] and in experiment [3] was “inactive” throughout.

For the compound `Oc1cc2c(cc1O)CN(C(=S)NCCc1ccc(Cl)cc1)CCC2`, the Potency in experiment [1] is 2240 nM (active). The compound was classed as inactive in [9] and in [4]. In addition, the Potency result in experiment [3] was “inactive”.
